This is part of a sample that, as a whole, favours compounds with a hit. Of some 83,000 tested, about 20% had one in any assay.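 Single-concentration screen, 48 h exposure, 96-well plates. Endpoint: percent growth. Below 10 = active.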 Calls of active or inactive are those of the source.

This experiment concerns SK-MEL-28 melanoma. Put plainly: NCI-60 one-dose screen, 48 h (100 = growth as untreated, 0 = no growth, -100 = all killed). Particulars: 10 µM unless noted.
As for `CCCCCC(=O)OCCC1CCCCC1`, the growth was 105% (inactive).

Consider `CC(C)OCC(CCl)OC(=O)Nc1ccccc1` (configuration not stated), for which the growth is 111% (inactive).

Regarding `Oc1cccc(CNC2CCCCC2)c1`, the growth is 110% (inactive).

`C=CCC(OC(C)=O)c1ccc(OC)c(OC)c1` (configuration not stated): the growth was 132% (inactive).

With `COC1OC(CO)C(OC)C(O)C1O` (configuration not stated), the growth is 95.9% (inactive).

As to `O=S(Cc1ccccc1)/C(=C/NC(=S)Nc1ccccc1)c1ccccc1` (configuration not stated), the growth is 106% (inactive).

Turning to `Oc1ccc(N=Cc2ccc(OCc3ccccc3)cc2)cc1`, the growth was 106% (inactive).

`CCCCCCCCCCCCCCCCCC(=O)NCCNC(=O)CCCCCCCCCCCCCCCCC`: the growth is 105% (inactive).

Turning to `O=C1C=C(c2ccccc2)C(O)(c2ccccc2)C1` (configuration not stated), the growth was 108% (inactive).

Turning to `Nc1ncc([N+](=O)[O-])cn1`, the growth was 103% (inactive).

`CCN(C(C)=O)c1ccc([N+](=O)[O-])cc1`: the growth was 106% (inactive).

Consider `C1C[S+]2CC[S+]1CC2`, for which the growth is 118% (inactive).

For `NC(=O)OCCO`, the growth was 113% (inactive).

Consider `COC1CC(OC(=O)c2ccc([N+](=O)[O-])cc2)C(COC(=O)c2ccc([N+](=O)[O-])cc2)O1` (configuration not stated), for which the growth was 101% (inactive).

In the case of `CC(=O)c1cc(O)ccc1O`, the growth is 109% (inactive).

Turning to `Cc1c(Cl)cccc1NC(=S)NC(=O)c1ccccc1`, the growth was 102% (inactive).

Regarding `Cc1cc(Cl)cc(Cc2cc(Cl)cc(C)c2O)c1O`, the growth was 22.6% (inactive).

For the compound `CCCOCc1cn[nH]n1`, the growth was 109% (inactive).

`Cc1ccc(C(C)C)c(OCC(=O)O)c1`: the growth is 106% (inactive).

Consider `OC(CBr)CCBr` (configuration not stated), for which the growth was 107% (inactive).

Consider `CC(CCC#N)(CCC#N)C(=O)c1ccccc1`, for which the growth was 119% (inactive).

In the case of `CCC(=O)Oc1c(C)cc(O)c2ccccc12`, the growth is 119% (inactive).

In the case of `COCC(N)=O`, the growth was 121% (inactive).

With `Cc1cc(C)cc(OCC(=O)O)c1`, the growth was 107% (inactive).

On to `CCOC(OCC)C(=O)c1ccccc1`, for which the growth is 104% (inactive).

As to `Cc1ccnc(Nc2nc3ccccc3[nH]2)n1`, the growth is 115% (inactive).

On to `O=C(NC(=S)N1CC=CCC1)c1ccccc1`, for which the growth is 115% (inactive).

Take `COc1cc(OC)c(NC(=O)C(Sc2nc(C)cc(C)c2C#N)c2ccccc2)cc1Cl` (configuration not stated): the growth is 105% (inactive).

Consider `O=S(=O)(O)c1cccc2cccnc12`, for which the growth is 97.3% (inactive).

Consider `CC(C)(CC(=O)O)CC(=O)O`, for which the growth was 99.2% (inactive).

For the compound `CC(=O)N(C)N=Nc1ccc(C)cc1`, the growth is 116% (inactive).

`CC(=O)c1cccs1`: the growth was 98.1% (inactive).

For the compound `CSCC[C@@H]1C(=O)N(C)[C@H](C(C)(C)C)N1C(=O)c1ccccc1`, the growth was 107% (inactive).

With `CC1=CC(=Nc2ccc(N(C)C)cc2)C=C(C)C1=O`, the growth was 96.8% (inactive).

`OC(CCN1CCCCC1)(c1ccccc1)c1ccccc1`: the growth was 112% (inactive).

As for `CCOC(=O)c1ccc(NC(=O)Nc2nccs2)cc1`, the growth is 40.9% (inactive).

On to `O=CNCCc1ccccc1`, for which the growth was 113% (inactive).

These data come from PubChem BioAssay (NCI).
